Data reported in PubChem BioAssay.
For some of these results: Entries with a potency or affinity are not part of this list. Activity calls are given as the source filed them.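 Rule for the calls, unless noted: active = calcium signal rise above buffer-control mean plus 5 SD in both duplicates, and also a hit in the primary screen; inactive = the rest.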

Legend:
[1] = test system: TRPC4 beta (transient receptor potential cation channel C4), mouse; assay: TRPC4 cation channel opening, retest – cell-based, Fluo4 calcium, HEK293 TRPC4beta/mu-opioid, duplicates, 10 µM, confirmation (AID 2426;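 active = fluorescence ratio normalized to control raised more than 50% in primary screen plus both repeat runs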;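 for activation: percent rise of integrated ratio over buffer wells lacking compound which define 0%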); settings: Fluo4 calcium fluorescence, at 10 µM; active compounds read high
[2] = test system: transient receptor potential cation channel C4 beta (TRPC4), mouse; assay: TRPC4 cation channel opening, second retest – cell-based, second round, Fluo4, HEK293 TRPC4beta/mu-opioid, 1 µM, confirmation (AID 2461;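 active = primary screen active and over 50% activation in each of two duplicate runs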); settings: Fluo4 calcium fluorescence, at 1 µM; active compounds read high
[3] = test system: TRPC4 (transient receptor potential cation channel C4 beta), mouse; assay: potentiation of DAMGO EC20 TRPC4 response – cell-based, second round, Fluo-4, HEK293 TRPC4beta/mu-opioid, 1 µM, confirmation (AID 2554;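 active = primary screen hit whose fluorescence ratio, in both repeats, exceeds the weak agonist control mean by 3 SD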); settings: DAMGO EC20, Fluo-4 calcium flux, at 1 µM; active compounds read high
[4] = test system: TRPC4 beta (transient receptor potential cation channel C4), mouse; assay: potentiation of DAMGO EC20 TRPC4 response – cell-based, Fluo-4, HEK293 TRPC4beta/mu-opioid, confirmation (AID 2555;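 active = primary screen hit whose calcium fluorescence ratio, in both repeats, exceeds the weak agonist control mean by 3 SD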); settings: DAMGO EC20, Fluo-4 calcium flux, at 10 µM; active compounds read high
[5] = biological target: Short transient receptor potential channel 4 (Mus musculus) (UniProt Q9QUQ5); assay: blockers of DAMGO-evoked TRPC4 calcium flux – cell-based, Fluo4, HEK293 TRPC4beta/mu-opioid, confirmation (AID 2636;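 active = calcium signal cut by more than 3 SD below the full-agonist control yet still positive, in both repeats and the earlier primary screen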); settings: at 10 µM; active compounds read high
[6] = biological target: Short transient receptor potential channel 4 (Mus musculus) (UniProt Q9QUQ5); assay: blockers of DAMGO-evoked TRPC4 calcium flux – cell-based, second round, Fluo4, HEK293 TRPC4beta/mu-opioid, 1 µM, confirmation (AID 2637;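 active = calcium signal ratio cut to more than 3 SD under the fully stimulated control mean yet still positive, in both repeats and the primary screen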;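 for inhibition: percent of integrated ratio relative to wells lacking test compound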); settings: at 1 µM; active compounds read high
[7] = biological target: Short transient receptor potential channel 4 (Mus musculus) (UniProt Q9QUQ5); assay: potentiation of DAMGO-evoked TRPC4 calcium signal – cell-based, HEK293 TRPC4/mu-opioid, Fluo-4 calcium, EC20 DAMGO, dose response (AID 434941;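 active = earlier screen potentiator hit that boosts the TRPC4 ion channel at some dose, with a dose response; inactive = no potentiation, no dose response, or not a prior hit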;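 note: calcium entry triggered by an EC20 dose of DAMGO at the co-expressed mu-opioid receptor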)
[8] = biological target: Short transient receptor potential channel 6 (Mus musculus) (UniProt Q61143); assay: TRPC6 blockade by TRPC4 inhibitor hits – cell-based, HEK293, membrane potential dye, duplicate, selectivity assay for TRPC4 inhibitor project, confirmation (AID 434948;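 active = active in primary screen and both duplicates, each dropping signal beyond three positive-control SD with fluorescence still positive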); settings: HEK293 TRPC6, membrane potential dye fluorescence, at 10 µM, stimulated with maximal-effect acetylcholine; active compounds read high
[9] = biological target: Short transient receptor potential channel 6 (Mus musculus) (UniProt Q61143); assay: TRPC6 opening by TRPC4 activator hits – cell-based, HEK293, membrane potential dye, duplicate, selectivity assay for TRPC4 activator project, confirmation (AID 434950;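 active = membrane potential signal rise above negative control mean plus 3 SD in both duplicates, also active in the earlier TRPC4 screen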;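 for activation: 0% = buffer only wells and 100% = acetylcholine maximal-effect wells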); settings: HEK293 TRPC6, membrane potential fluorescence, at 10 µM; activation: active compounds read high; outcome: activation
[10] = biological target: Short transient receptor potential channel 6 (Mus musculus) (UniProt Q61143); assay: positive modulators of mouse TRPC6 channel – HEK293 cells, membrane potential dye, duplicate, selectivity assay for TRPC4 potentiator project, confirmation (AID 434952;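 active = compound raising the membrane signal above positive-control mean plus 3 SD in both repeats, and a primary screen hit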); settings: HEK293 TRPC6, membrane potential dye fluorescence, at 10 µM, maximal acetylcholine added after compound; active compounds read high
[11] = biological target: Short transient receptor potential channel 4 (Mus musculus) (UniProt Q9QUQ5); assay: calcium flux activators in TRPC4/5HT1a cells, counter-screen for TRPC4 activator project, cell-based, second counter screen, HEK293 TRPC4/5HT1a, Fluo-4 (AID 434977); settings: Fluo-4 calcium flux, at 10 µM; active compounds read high;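 for activation: plate controls were assay buffer for no effect and maximal serotonin response for full effect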
[12] = serotonin-gated TRPC4 signal block – cell-based, second counter screen, HEK293 TRPC4/5HT1a, Fluo-4, counter-screen for TRPC4 inhibitor project, confirmation (AID 434978;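 active = primary screen active whose calcium signal fell more than 3 SD beyond the full-serotonin control mean in both duplicate plates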;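 for outcome: serotonin given first at submaximal then at maximal dose after compound preincubation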); settings: Fluo-4 calcium flux, at 10 µM, serotonin added to trigger calcium flux; active compounds read high
[13] = test system: TRPC4 (mouse), co-expressed with 5HT1a in HEK293; assay: enhancement of serotonin-evoked TRPC4 response – cell-based, second counter screen, HEK293 TRPC4/5HT1a, Fluo-4, counter-screen for TRPC4 potentiator project, confirmation (AID 434979;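 active = signal rise over 3 SD above mean of control wells given weak agonist, in both repeats and first screen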); settings: Fluo-4 calcium flux, at 10 µM, serotonin added at its EC20 dose; active compounds read high
[14] = nonspecific calcium rise without TRPC4 – cell-based, HEK293 mu-opioid receptor line, counter-screen for TRPC4 activator project, confirmation (AID 449723;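 active = hit in primary screen, with calcium signal over 5 SD above buffer well mean in both duplicates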;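 note: counter screen cells carry the mu-opioid receptor alone and lack TRPC4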); settings: HEK293 mu-opioid cells, Fluo-4 calcium fluorescence, at 10 µM; active compounds read high
[15] = nonspecific potentiation of DAMGO calcium response – cell-based, HEK293 mu-opioid receptor line, counter-screen for TRPC4 allosteric potentiator project, confirmation (AID 449724;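 active = calcium signal rise more than 3 SD above the low-dose agonist control mean, in both duplicate plates and the primary screen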); settings: HEK293 mu-opioid receptor cells, Fluo-4 calcium flux, at 10 µM, compound added before EC20 DAMGO stimulus; active compounds read high
[16] = nonspecific flux increase, KCNQ1-free cells – parental CHO cells, counter-screen for KCNQ1 potentiator project (AID 493006;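 active = duplicate-averaged activation above buffer control mean plus 5 SD of those controls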); settings: parental CHO-K1 cells, FluxOR thallium flux, at 10 µM; active compounds read high
[17] = biological target: Potassium voltage-gated channel subfamily KQT member 1 (Homo sapiens) (UniProt P51787); assay: enhancement of KCNQ1 channel thallium flux – FluxOR thallium flux, CHO cells, duplicates, confirmation (AID 493007;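 active = potentiation averaged over duplicate wells exceeding buffer-only control mean by more than 3 SD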;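 note: cells depolarized by a potassium plus thallium sulfate stimulus after compound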); settings: KCNQ1 cell line, FluxOR thallium flux fluorescence, at 10 µM; active compounds read high, % of reference activator effect, buffer zero
[18] = biological target: Potassium voltage-gated channel subfamily KQT member 2 (Rattus norvegicus) (UniProt O88943); assay: KCNQ2 thallium flux enhancement – KCNQ2-CHO-K1 cells, selectivity assay for KCNQ1 potentiator project (AID 493009;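 active = mean duplicate potentiation above the buffer control mean plus 5 SD of buffer wells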;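 note: assay conditions were tuned for KCNQ1 rather than KCNQ2 modulators; signal is max minus min fluorescence divided by baseline after thallium stimulus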); settings: FluxOR thallium flux fluorescence, at 10 µM; active compounds read high, scaled: buffer 0, activator control 100
[19] = biological target: Potassium voltage-gated channel subfamily KQT member 1 (Homo sapiens) (UniProt P51787); assay: KCNQ1 activators by electrophysiology – IonWorks patch clamp, KCNQ1-CHO cells, orthogonal assay for KCNQ1 potentiator project, confirmation (AID 493184;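 active = current rise at least 3 SD above the untreated control mean in each of two repeat wells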); settings: automated patch clamp current, at 10 µM; active compounds read high

Sequence of Short transient receptor potential channel 6 (Mus musculus) (Q61143 whole entry, looked up): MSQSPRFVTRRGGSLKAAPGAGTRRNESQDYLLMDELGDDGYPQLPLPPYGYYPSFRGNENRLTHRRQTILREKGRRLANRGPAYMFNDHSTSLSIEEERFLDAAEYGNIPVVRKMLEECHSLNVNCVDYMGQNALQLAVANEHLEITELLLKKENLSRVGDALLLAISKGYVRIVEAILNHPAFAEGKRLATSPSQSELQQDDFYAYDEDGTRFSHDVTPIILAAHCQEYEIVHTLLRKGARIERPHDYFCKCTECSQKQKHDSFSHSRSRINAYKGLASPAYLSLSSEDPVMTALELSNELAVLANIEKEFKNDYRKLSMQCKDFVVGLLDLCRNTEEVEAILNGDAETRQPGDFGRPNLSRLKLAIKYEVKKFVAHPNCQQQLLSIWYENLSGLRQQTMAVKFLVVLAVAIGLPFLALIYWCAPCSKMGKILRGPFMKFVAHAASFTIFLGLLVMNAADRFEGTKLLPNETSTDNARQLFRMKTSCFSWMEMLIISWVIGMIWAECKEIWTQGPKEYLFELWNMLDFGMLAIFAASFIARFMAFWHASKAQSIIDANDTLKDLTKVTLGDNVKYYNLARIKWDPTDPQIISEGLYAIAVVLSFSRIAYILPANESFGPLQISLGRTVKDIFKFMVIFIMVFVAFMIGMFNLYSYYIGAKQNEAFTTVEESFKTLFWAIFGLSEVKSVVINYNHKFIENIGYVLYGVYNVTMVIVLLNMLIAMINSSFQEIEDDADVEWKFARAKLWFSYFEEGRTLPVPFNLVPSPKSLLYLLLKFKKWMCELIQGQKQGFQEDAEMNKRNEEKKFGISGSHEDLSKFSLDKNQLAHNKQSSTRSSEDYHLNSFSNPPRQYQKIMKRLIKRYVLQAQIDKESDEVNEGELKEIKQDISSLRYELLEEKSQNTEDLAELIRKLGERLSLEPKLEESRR
Sequence of Short transient receptor potential channel 4 (Mus musculus) (Q9QUQ5 whole entry, looked up): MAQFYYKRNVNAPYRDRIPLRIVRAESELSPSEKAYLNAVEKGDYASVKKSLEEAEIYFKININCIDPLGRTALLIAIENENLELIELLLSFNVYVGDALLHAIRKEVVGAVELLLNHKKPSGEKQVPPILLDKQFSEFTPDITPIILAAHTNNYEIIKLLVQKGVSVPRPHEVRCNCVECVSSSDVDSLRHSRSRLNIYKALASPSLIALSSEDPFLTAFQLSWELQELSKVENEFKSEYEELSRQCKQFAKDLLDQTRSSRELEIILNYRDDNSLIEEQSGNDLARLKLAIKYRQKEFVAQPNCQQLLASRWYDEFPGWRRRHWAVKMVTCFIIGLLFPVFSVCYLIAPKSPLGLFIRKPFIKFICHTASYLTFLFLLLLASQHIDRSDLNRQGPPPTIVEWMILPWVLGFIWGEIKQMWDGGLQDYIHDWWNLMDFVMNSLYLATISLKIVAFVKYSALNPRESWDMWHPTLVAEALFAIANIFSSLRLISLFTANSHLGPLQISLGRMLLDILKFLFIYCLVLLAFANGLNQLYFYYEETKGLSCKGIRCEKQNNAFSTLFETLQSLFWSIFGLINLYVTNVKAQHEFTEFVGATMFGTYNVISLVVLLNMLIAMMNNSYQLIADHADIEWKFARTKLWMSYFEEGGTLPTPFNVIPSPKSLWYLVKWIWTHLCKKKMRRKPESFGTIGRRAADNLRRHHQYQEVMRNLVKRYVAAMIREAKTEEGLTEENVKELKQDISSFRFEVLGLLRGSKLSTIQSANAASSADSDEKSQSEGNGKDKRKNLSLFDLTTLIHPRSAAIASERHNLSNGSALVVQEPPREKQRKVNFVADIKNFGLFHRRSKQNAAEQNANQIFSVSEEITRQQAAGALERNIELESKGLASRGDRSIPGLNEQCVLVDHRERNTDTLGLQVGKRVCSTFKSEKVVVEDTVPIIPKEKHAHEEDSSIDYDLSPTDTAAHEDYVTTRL
Sequence of Potassium voltage-gated channel subfamily KQT member 1 (Homo sapiens) (P51787 whole entry, looked up): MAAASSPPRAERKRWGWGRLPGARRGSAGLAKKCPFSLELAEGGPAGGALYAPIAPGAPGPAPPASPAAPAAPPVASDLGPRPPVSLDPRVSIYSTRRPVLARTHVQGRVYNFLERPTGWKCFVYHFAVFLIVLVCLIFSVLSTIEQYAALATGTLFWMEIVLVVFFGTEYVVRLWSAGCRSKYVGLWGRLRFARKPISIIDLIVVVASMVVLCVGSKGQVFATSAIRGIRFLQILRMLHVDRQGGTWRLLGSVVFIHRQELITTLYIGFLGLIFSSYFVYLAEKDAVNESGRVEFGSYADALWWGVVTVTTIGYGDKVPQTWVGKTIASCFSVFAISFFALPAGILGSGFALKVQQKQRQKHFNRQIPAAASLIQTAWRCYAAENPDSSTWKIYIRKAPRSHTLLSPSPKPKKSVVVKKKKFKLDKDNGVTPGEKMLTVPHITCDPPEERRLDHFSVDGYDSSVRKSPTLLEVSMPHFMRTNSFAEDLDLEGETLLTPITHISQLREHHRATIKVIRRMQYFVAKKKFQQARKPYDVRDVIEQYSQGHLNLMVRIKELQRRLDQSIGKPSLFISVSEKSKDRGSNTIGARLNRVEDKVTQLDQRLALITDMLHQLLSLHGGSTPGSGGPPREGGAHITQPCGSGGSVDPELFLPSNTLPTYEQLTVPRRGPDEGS
Sequence of Potassium voltage-gated channel subfamily KQT member 2 (Rattus norvegicus) (O88943 whole entry, looked up): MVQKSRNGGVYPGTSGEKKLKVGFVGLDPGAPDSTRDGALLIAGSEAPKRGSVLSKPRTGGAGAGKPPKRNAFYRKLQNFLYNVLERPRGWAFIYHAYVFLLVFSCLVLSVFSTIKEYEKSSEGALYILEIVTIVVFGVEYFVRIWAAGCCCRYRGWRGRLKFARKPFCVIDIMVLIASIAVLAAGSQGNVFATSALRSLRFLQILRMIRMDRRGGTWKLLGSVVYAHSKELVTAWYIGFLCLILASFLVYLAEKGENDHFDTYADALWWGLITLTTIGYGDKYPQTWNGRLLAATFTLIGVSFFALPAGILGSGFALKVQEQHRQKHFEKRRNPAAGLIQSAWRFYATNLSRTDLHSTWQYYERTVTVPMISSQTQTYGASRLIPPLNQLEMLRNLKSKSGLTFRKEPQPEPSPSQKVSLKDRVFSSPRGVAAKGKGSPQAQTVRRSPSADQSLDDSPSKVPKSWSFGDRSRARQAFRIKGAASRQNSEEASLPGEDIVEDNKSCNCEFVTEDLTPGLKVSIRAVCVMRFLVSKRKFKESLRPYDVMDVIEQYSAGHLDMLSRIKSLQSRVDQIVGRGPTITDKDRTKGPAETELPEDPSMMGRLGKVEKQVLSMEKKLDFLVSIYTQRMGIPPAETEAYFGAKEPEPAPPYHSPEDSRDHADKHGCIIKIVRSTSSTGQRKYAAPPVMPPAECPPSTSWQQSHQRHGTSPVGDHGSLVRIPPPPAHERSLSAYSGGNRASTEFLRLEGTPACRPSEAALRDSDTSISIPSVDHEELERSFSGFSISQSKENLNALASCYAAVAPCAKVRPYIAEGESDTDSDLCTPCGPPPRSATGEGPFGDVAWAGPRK

CC1CC(C)(C)N(C(=O)CN2C(=O)c3ccccc3C2=O)c2ccccc21 (centres undefined)
inactive: outcome [2] | outcome [3] | outcome [4] | outcome [6] | outcome [7] | outcome [8] | outcome [10] | outcome [12] | outcome [13] | outcome [15]
active: activation [1] 149% | inhibition [5] 73% | activation [9] 51.5% | activation [11] 23.1% | activation [14] 62.6%

O=C(NCc1ccccc1)C1=C[C@H](c2ccc3c(c2)OCO3)C[C@H](OCc2ccc(CO)cc2)O1
inactive: outcome [2] | outcome [3] | outcome [4] | outcome [5] | outcome [6] | outcome [7] | outcome [8] | outcome [9] | outcome [10] | outcome [13] | outcome [14] | outcome [15]
active: activation [1] 142% | activation [11] 115% | inhibition [12] 18.1%

COc1ccc2nc(NS(=O)(=O)c3ccc(NC(C)=O)cc3)sc2c1
inactive: outcome [1] | outcome [2] | outcome [3] | outcome [4] | outcome [6] | outcome [7] | outcome [8] | outcome [10] | outcome [11] | outcome [12] | outcome [13] | outcome [14] | outcome [15]
active: inhibition [5] 73% | activation [9] 37.5%

Cc1ccccc1Nc1nc(NCc2ccco2)c2ccccc2n1
active: inhibition [6] 41% | inhibition [8] 43.5% | inhibition [12] 36.9%
inactive: outcome [1] | outcome [2] | outcome [3] | outcome [4] | outcome [5] | outcome [7] | outcome [9] | outcome [10] | outcome [11] | outcome [13] | outcome [14] | outcome [15]

O=C(NC(=S)NNC(=O)c1ccco1)c1ccc(Br)cc1
inactive: outcome [2] | outcome [3] | outcome [4] | outcome [5] | outcome [6] | outcome [7] | outcome [8] | outcome [10] | outcome [12] | outcome [13] | outcome [14] | outcome [15]
active: activation [1] 149% | activation [9] 32.5% | activation [11] 22.9%

Cc1c(C(=O)N(Cc2cccs2)C2CCS(=O)(=O)C2)oc2ccccc12 (centres undefined)
active: inhibition [5] 97% | activation [9] 56.5%
inactive: outcome [1] | outcome [2] | outcome [3] | outcome [4] | outcome [6] | outcome [7] | outcome [8] | outcome [10] | outcome [11] | outcome [12] | outcome [13] | outcome [14] | outcome [15]

OC1(c2ccccc2)CN(c2ccccc2)C2=[N+]1CCS2 (centres undefined)
active: inhibition [5] 89% | activation [9] 34%
inactive: outcome [1] | outcome [2] | outcome [3] | outcome [4] | outcome [6] | outcome [7] | outcome [8] | outcome [10] | outcome [11] | outcome [12] | outcome [13] | outcome [14] | outcome [15]

Clc1ccc(COn2c(-c3ccc(Cl)cc3Cl)nc3ncccc32)cc1
active: activation [1] 74% | activation [9] 54%
inactive: outcome [2] | outcome [3] | outcome [4] | outcome [5] | outcome [6] | outcome [7] | outcome [8] | outcome [10] | outcome [11] | outcome [12] | outcome [13] | outcome [14] | outcome [15]

CC1CCCN(CCOCCOc2ccccc2-c2ccccc2)C1 (centres undefined)
inactive: outcome [1] | outcome [2] | outcome [3] | outcome [4] | outcome [7] | outcome [8] | outcome [10] | outcome [11] | outcome [13] | outcome [14] | outcome [15]
active: inhibition [5] 90% | inhibition [6] 53% | activation [9] 82% | inhibition [12] 30.7%

COc1ccc(Cl)cc1NC(=O)CNCC(c1ccccc1)N(C)C (centres undefined)
active: inhibition [5] 100% | inhibition [6] 60% | activation [9] 52.5%
inactive: outcome [1] | outcome [2] | outcome [3] | outcome [4] | outcome [7] | outcome [8] | outcome [10] | outcome [11] | outcome [12] | outcome [13] | outcome [14] | outcome [15]

Cc1cc(NCc2ccccc2)nc2ccccc12
inactive: outcome [2] | outcome [3] | outcome [4] | outcome [5] | outcome [6] | outcome [7] | outcome [9] | outcome [10] | outcome [13] | outcome [14] | outcome [15] | outcome [16] | outcome [17] | outcome [18] | outcome [19]
active: activation [1] 95% | inhibition [8] 53.5% | activation [11] 5.93% | inhibition [12] 26.2%

COc1ccc(C(CNC(=O)c2cccc3cccnc23)N(C)C)cc1 (centres undefined)
active: activation [1] 132% | inhibition [6] 80% | activation [9] 33%
inactive: outcome [2] | outcome [3] | outcome [4] | outcome [5] | outcome [7] | outcome [8] | outcome [10] | outcome [11] | outcome [12] | outcome [13] | outcome [14] | outcome [15]

CN(C)C(CNC(=O)c1ccc(C(F)(F)F)cc1)c1ccco1 (centres undefined)
inactive: outcome [2] | outcome [3] | outcome [4] | outcome [7] | outcome [8] | outcome [10] | outcome [11] | outcome [12] | outcome [13] | outcome [14] | outcome [15]
active: activation [1] 55% | inhibition [5] 96% | inhibition [6] 92% | activation [9] 28.5%

Cc1ccccc1C(=O)Nc1c(C(=O)N(CCN(C)C)Cc2ccco2)oc2ccccc12
inactive: outcome [2] | outcome [3] | outcome [4] | outcome [5] | outcome [6] | outcome [7] | outcome [8] | outcome [10] | outcome [11] | outcome [12] | outcome [13] | outcome [14] | outcome [15]
active: activation [1] 84% | activation [9] 33.5%
